A selection: hits, their analogues and other compounds. The true share with any hit is near 5.7%.
HepG2 viability = HepG2 cytotoxicity, counter-screen for TGF-b inhibitors; AID 588856; Potency, µM (titrated, usually from 46.1 µM), for inactives: at the highest dose activity change, negative = cytotoxicity, actives largely listed as cytotoxic; HepG2 CAGA-GFP viability, ATP luminescence, 18 h; hit rate 0.76% among 410,000; note: potency is the fitted concentration of half-maximal effect
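HepG2 CAGA-GFP cells (1000/well, DMEM with 1% FBS) received compound, then TGF-beta at 500 pg/mL final, and were incubated 18 hours at 37 degrees C. Viability was read by CellTiter-Glo luminescence. Media-only wells were set as complete cell-killing and DMSO as no toxicity.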
ATXN2 expr inh = ATXN2 expression inhibition; HEK-293 ATXN2-luciferase reporter, luminescence, 24 h; Potency, µM (highest dose often 57 µM), inactives show at the top dose activity change, negative = inhibition, hits mostly inhibitors; hit rate 0.72% among 360,000; AID 1745845; note: potency is the fitted concentration of half-maximal effect; % is set by controls: 0 for no effect and ±100 for the full control effect; nearly all actives have a fitted effect of over 55% in size
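qHTS (up to 57 uM final) was run with 24 h compound exposure of reporter cells at 37 °C. Each well was multiplexed: SteadyGlo luminescence measured ATXN2-luciferase expression after a fluorogenic Gly-Phe-AFC viability readout (25 uM final).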
IL1B secr inh = inhibitors of inflammasome signaling (IL-1 beta secretion). THP-1 LPS/ATP IL-1B secretion, AlphaLISA, 16 h; stronger effect = lower value. activity change, % at 57.5 µM. hit rate 4.7% among 360,000; in the data active = activity change below about -50%; inconclusive = mostly about -30% to -49%; note: % is set by controls: 0 for no effect and ±100 for the full control effect
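Secreted IL-1B measured by AlphaLISA bead assay after 16 h compound exposure of THP-1 cells; compounds (final up to 57.5 uM) added 1 h before LPS (250 ng/mL) and ATP (1.25 mM) stimulation; lower signal means less secretion.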
ATXN viability = viability counter-screen for ATXN expression inhibitors; hit rate 0.49% among 400,000; Potency, µM (top dose mostly 56.7 µM), most hits filed as cytotoxic; S2 cells (HEK-293 line with an ATXN2-luciferase reporter) viability, CellTiter-Fluor protease fluorescence, 24 h; note: potency is the fitted concentration of half-maximal effect; nearly all actives have a fitted effect of over 40% in size
TGFb SMAD3 inh = inhibitors of TGF-b signaling; HepG2 CAGA-GFP TGF-b/SMAD3 reporter, GFP fluorescence, 18 h; TGF-beta stimulated, 500 pg/mL final; Potency, µM (series often up to 46.1 µM), for inactives: at the highest dose activity, negative = inhibition, actives largely listed as inhibitors; hit rate 1.2% among 410,000; AID 588855; note: potency is the fitted concentration of half-maximal effect; % is set by controls: 0 for no effect and ±100 for the full control effect; nearly all actives have a fitted effect of over 65% in size
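First, reporter cells (HEPG2 CAGA-GFP) rested 2 h at 37 degrees C. Next, compounds were pinned in and TGF-beta added to 500 pg/mL final. After 18 h, GFP was imaged per cell and summed per well.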
* = called active by the depositor; i = inactive; ? = inconclusive; . = no result shown; [ ] = another dose, or the depositor's remark. Unless noted, calls come from the whole dose curve; as a rule, active = well fitted curve in the direction sought with a large enough effect; inconclusive = small, poorly fitted or top-dose-only effect, or another doubt; inactive = no such curve, though single readings can be large; an effect the other way counts as inactive or inconclusive.

SMILES | HepG2 viability | ATXN2 expr inh | IL1B secr inh | ATXN viability | TGFb SMAD3 inh
COc1ccccc1Cc1c(C2CCCCC2)nc2ccc(Cl)cn12 | 18µM* | ? | -14 | ? | ?
CCOC(=O)c1ccc(NC(=O)CN2c3ccccc3S(=O)(=O)c3ccccc32)cc1 | -1% | ? | . | ? | 11µM*
CC(=O)C1=CCC(c2ccc(Br)cc2)N(S(=O)(=O)c2ccc(C)cc2)C1 (centres undefined) | -13% | ? | -52* | . | ?
Cc1ccnc(NC(=O)/C=C/c2cccs2)c1 | -26% | 10% | -98* | i | -24%
O=C(NCCC(=O)N1CCN(c2cccc(Cl)c2)CC1)c1ccc(Br)cc1 | -12% | -18% | -55* | i | ?
CCn1cc([N+](=O)[O-])c(C(=O)N2N=C(c3ccc4ccccc4c3)CC2c2ccccc2O)n1 (centres undefined) | -75% | ? | -8 | ? | 14µM*
CCc1nc(SCC(=O)N2CCN(c3ccccc3)CC2)c2oc3ccccc3c2n1 | -23% | -39% | -67* | ? | 5%
CCCCCCCN1C(Nc2ccccc2)=NC[C@@H]1CC(C)C | -38% | -20% | -78* | ? | ?
COc1ccc(C(=O)OCC(=O)Nc2cc(S(=O)(=O)N3CCOCC3)ccc2N2CCCC2)cc1 | -1% | 0% | -64* | i | 12%
CS(=O)(=O)NCCc1csc2nc(-c3ccccc3)nn12 | -11% | . | . | . | 0%
COc1cc2c3nnc(-c4ccc(F)cc4)c-3cn(Cc3ccccc3F)c2cc1OC | 8.9µM* | 20µM* | -60* | i | 84%
O=C(N/N=C/c1ccc([N+](=O)[O-])o1)c1cc2ccccc2o1 | -127% | . | -10 | . | 6.3µM*
Cc1c(CN2CCC(C(=O)Nc3cccc(-c4cccc(Cl)c4)c3)CC2)cnn1C | -95% | . | -22 | ? | ?
CC(=O)Nc1ccc(S(=O)(=O)Nc2ccc3c(c2)CCC3)cc1 | -10% | -22% | -3 | i | -20%
CC1(C)Nc2cccc3c(N=Nc4ccc(N=Nc5ccccc5)c5ccccc45)ccc(c23)N1 | -29% | . | . | . | -4%
Cc1c(-n2cc(C(=O)c3cc(F)ccc3O)cc(C#N)c2=O)c(=O)n(-c2ccccc2)n1C | 20% | -26%[11.3 µM] | -56* | ? | 33%
O=C(Nc1ccc(Br)cc1F)N1CCC2(CC1)Oc1ccccc1C(=O)N2Cc1ccccc1F | -6% | . | . | . | .
CN1C2C=C3C(C#N)=C(N)C(C#N)(C#N)[C@@H](c4cccc(F)c4)[C@@H]3C1CC2 (some centres undefined) | -7% | 3% | -1 | i | 6%
CCOc1cc(CNc2ccc(N3CCCC3)cc2)cc(Cl)c1OC | -31% | -18% | -99* | ? | -3%
Cc1cccc(-n2ncc3c(N4CCOCC4)ncnc32)c1 | -2% | 10µM* | -25 | i | 15%
CCCN1CCC(=O)N(C(CSc2ccc(Br)cc2)CC(C)C)CC1 (centres undefined) | -18% | . | . | . | -2%
O=C(CCCN1CCOCC1)c1ccc2c(c1)OCCO2 | -5% | -13% | 4 | ? | -1%
Cc1ccccc1C(C(=O)NC1CCCCC1)N(C(=O)Cn1ccnc1C)c1cccc(F)c1 (centres undefined) | . | 19% | . | . | .
CCC(=O)Nc1ccc(N2CCCCC2)cc1 | -25% | 37% | -11 | i | 35%
Cc1ccc(Sc2c(C)nn(C(C)(C)C)c2OC(=O)CC(C)C)cc1 | -8% | -14% | . | i | -13%
SMILES | HepG2 viability | ATXN2 expr inh | IL1B secr inh | ATXN viability | TGFb SMAD3 inh
CC[C@@]1(C(=O)OC)N[C@H](CN(C)C(=O)Nc2ccc(C(F)(F)F)cc2)[C@@H]2C(=O)N(Cc3ccccc3)C(=O)[C@@H]21 | -2% | 1% | -19 | i | -7%
CSC1SCC2C(=O)N(C)C(C(C)C)C(=O)OCC(NC(=O)c3cnc4ccccc4n3)C(=O)NC(C)C(=O)N(C)C1C(=O)N(C)C(C(C)C)C(=O)OCC(NC(=O)c1cnc3ccccc3n1)C(=O)NC(C)C(=O)N2C (centres undefined) | 35% | -63% | -116* | ? | -106%
Cc1ccc(Cl)cc1NC(=O)COC(=O)CC(C)(C)CC1=NS(=O)(=O)c2ccccc2N1 | -36% | -23% | . | ? | ?
COc1cc2nc(N3CCN(c4cc(C)ccc4C)CC3)nc(N)c2cc1OC | 11µM* | ? | -97* | . | ?
CCSc1ncc(Cl)c(C(=O)Nc2sc3c(c2C(=O)NCCOC)CCCC3)n1 | -1% | . | . | . | 7%
O=C(O)C1=C(C2CCCCC2)C(=O)c2ccccc21 | -21% | 4% | -55* | i | 9%
COc1cccc(OC)c1C(=O)NCCc1csc(-c2ccc(Cl)cc2)n1 | -33% | ? | . | ? | ?
CCOC(=O)c1ccc(NC2=CC(=O)C(=O)c3ccccc32)cc1 | -22% | -23% | 9 | ? | ?
COc1ccc(-n2c(C)c([N+](=O)[O-])c3ccc(O)c(CN4CCCCC4)c32)cc1 | -86% | -12% | -68* | i | 23%
Cc1ccc(/C(N)=N/OC(=O)c2cccc(Cn3cc(C(F)(F)F)ccc3=O)c2)cc1 | -22% | -20% | -68* | ? | 0%
Cc1ccc(C)c(SCC(=O)OC/C(O)=C(\C#N)c2nc3ccccc3[nH]2)c1 | -17% | -19%[11.3 µM] | -97* | ? | -10%
CCOc1c(Cl)cc(Cl)cc1CNCCSc1nnnn1C | -13% | 1% | . | i | -9%
COCCN(C(=O)C(C)C)c1nnc(-c2cccc(C)c2)s1 | -23% | -6% | -53* | i | 10%
COc1ccc(N=c2cc(-c3ccc(O)cc3)oc3ccccc23)cc1 | 4% | -23%[11.3 µM] | -98* | i | ?
CC(=O)N1c2ccc(S(=O)(=O)NCC3CCC(C(=O)Nc4cccc(C)c4C)CC3)cc2CC1C (centres undefined) | -29% | . | . | . | ?
Cc1ccc(-n2nc(CO)c(C(=O)NCCCCc3ccccc3)n2)cc1C | -12% | . | . | . | 0%
CCCCn1c(C2CC(=O)N(c3ccc(OCC)cc3)C2)nc2ccccc21 (centres undefined) | -41% | 2% | . | ? | ?
CC(=O)c1ccc(F)c(-c2cc(C)cc3c2OC(CNC(=O)c2cccnc2)C3)c1 (centres undefined) | . | . | . | i | .
COc1cccc(-n2nc(-c3ccnn3-c3ccc(C)cc3)c(=O)n(C)c2=O)c1 | 11% | -9% | -57* | i | 5%
O=C1c2cc(F)ccc2-n2c1nc1ccccc1c2=O | 1.1µM* | ? | 25 | i | ?
C=C1C(=O)O[C@H]2C1CC[C@@](C)(O)C13C=CC(C)(C21)C1(C3)C(=O)O[C@@H]2C3C(C)=CCC3[C@](C)(O)C[C@H](OC(C)=O)C21 (some centres undefined) | -13% | . | -94* | ? | ?
CN1CCN(S(=O)(=O)c2cccc(C(=O)NC3CCCC3)c2)CC1 | 70% | 9% | -1 | i | 13%
COc1ccc(C(=O)Nc2ncc(C)s2)cc1S(=O)(=O)N1CCOCC1 | -2% | 7% | 71 | i | -1%
NC1(Cc2ccc(Cl)cc2)CCN(c2ncnc3[nH]ccc23)CC1 | . | 27µM* | . | . | .

Screens deposited in PubChem BioAssay by National Center for Advancing Translational Sciences (NCATS).
